According to PubChem BioAssay (Tox21):
Unmarked numbers belong to inactive results. Where a call stands in place of a potency, no number is given. Activity calls are given as the source filed them. Unless noted, calls follow the shape of the dose curve; as a rule, active = well fitted curve in the direction sought with a large enough effect in the repeat runs; inconclusive = weak or mixed curves; inactive = no such curve, though single readings can be large; an effect the other way counts as inactive or inconclusive.

Assays:
[1] = qHTS assay to identify small molecule antagonists of the thyroid receptor (TR) signaling pathway (AID 743065); also: nearly all actives have a fitted effect of over 55% in size; also: potency is read from the fitted curve at half-maximal effect
Method in brief: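 GH3.TRE-Luc rat pituitary cells (two TREs driving luciferase) were dosed with compound, then stimulated with 1 nM T3 (final) for 23.5 h at 37 C. ONE-Glo luminescence was the read-out, with CellTiter-Fluor fluorescence as the cytotoxicity counter-screen.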

[2] = test system: thyroid hormone receptor (rat, GH3 cells); test: qHTS assay to identify small molecule agonists of the thyroid receptor (TR) signaling pathway (AID 743066; calls by dose curve)
[3] = molecular target: Estrogen receptor (Homo sapiens) (UniProt P03372); test: qHTS assay to identify small molecule agonists of the estrogen receptor alpha (ER-alpha) signaling pathway (AID 743075; calls by dose curve;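 also: HEK293 GripTite cells with ER-alpha and UAS-driven beta-lactamase reporter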; also: potency is read from the fitted curve at half-maximal effect)
Sequence of Estrogen receptor (Homo sapiens) (P03372 whole entry, looked up): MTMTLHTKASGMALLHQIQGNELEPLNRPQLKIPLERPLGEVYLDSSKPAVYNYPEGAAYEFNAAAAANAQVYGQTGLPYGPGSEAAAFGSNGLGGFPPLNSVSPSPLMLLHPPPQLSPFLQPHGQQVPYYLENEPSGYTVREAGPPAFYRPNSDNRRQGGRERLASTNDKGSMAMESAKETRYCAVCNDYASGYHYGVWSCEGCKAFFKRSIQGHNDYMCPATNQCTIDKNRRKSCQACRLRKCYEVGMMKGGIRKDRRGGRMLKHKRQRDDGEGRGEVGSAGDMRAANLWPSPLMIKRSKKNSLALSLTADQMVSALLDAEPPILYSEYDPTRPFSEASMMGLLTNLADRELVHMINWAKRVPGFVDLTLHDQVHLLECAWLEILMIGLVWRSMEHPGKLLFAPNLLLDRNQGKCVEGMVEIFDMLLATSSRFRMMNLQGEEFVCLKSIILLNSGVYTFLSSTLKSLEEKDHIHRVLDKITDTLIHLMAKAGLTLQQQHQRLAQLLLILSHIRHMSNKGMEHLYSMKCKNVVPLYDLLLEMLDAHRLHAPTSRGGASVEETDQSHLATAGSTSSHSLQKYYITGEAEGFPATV

[4] = qHTS assay to identify small molecule antagonists of the estrogen receptor alpha (ER-alpha) signaling pathway using the BG1 cell line - cell viability counter screen (AID 743081);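 also: compound given together with 17beta-estradiol as the ER stimulus; nearly all actives have a fitted effect of over 45% in size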
[5] = qHTS assay to identify aromatase inhibitors - cell viability counter screen (AID 743084);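 also: cells stimulated with testosterone during compound exposure; nearly all actives have a fitted effect of over 55% in size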
[6] = molecular target: Aryl hydrocarbon receptor (Homo sapiens) (UniProt P35869); test: qHTS assay to identify small molecule that activate the aryl hydrocarbon receptor (AhR) signaling pathway (AID 743085);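 also: HG2L7.5c1 human HepG2 liver cells with stably integrated DRE-driven firefly reporter; nearly all actives have a fitted effect of over 15% in size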
Sequence of Aryl hydrocarbon receptor (Homo sapiens) (P35869 whole entry, looked up): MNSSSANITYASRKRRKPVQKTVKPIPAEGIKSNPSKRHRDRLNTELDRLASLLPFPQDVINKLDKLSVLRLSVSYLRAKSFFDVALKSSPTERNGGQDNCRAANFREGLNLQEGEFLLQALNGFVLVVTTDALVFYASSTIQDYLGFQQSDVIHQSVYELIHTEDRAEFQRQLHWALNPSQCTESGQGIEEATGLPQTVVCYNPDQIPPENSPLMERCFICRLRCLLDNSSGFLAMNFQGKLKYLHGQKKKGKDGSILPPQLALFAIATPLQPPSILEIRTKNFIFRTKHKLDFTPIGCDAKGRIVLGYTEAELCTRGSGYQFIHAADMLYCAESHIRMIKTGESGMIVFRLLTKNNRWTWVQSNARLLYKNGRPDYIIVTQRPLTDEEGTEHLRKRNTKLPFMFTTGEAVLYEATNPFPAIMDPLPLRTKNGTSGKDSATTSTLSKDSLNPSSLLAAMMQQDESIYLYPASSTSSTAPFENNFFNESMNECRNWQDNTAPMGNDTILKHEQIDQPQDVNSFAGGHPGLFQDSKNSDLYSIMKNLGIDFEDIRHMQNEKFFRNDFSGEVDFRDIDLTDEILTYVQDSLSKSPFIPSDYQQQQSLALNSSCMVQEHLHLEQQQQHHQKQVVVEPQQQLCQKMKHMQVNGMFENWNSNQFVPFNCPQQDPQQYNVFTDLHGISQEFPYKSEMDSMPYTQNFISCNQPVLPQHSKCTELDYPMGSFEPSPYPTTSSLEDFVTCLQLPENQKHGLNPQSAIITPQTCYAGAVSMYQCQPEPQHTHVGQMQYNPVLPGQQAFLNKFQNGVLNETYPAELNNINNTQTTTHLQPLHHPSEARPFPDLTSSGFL
Method in brief: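 Reporter assay in engineered HepG2 line HG2L7.5c1, whose plasmid carries twenty dioxin responsive elements upstream of firefly luciferase. Treatment lasted 24 h at 37C; ONE-Glo luminescence gauged induction.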

[7] = qHTS assay to identify small molecule that activate the aryl hydrocarbon receptor (AhR) signaling pathway - cell viability counter screen (AID 743086);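 also: HepG2 liver cells carrying the AhR DRE luciferase reporter; nearly all actives have a fitted effect of over 45% in size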
Method in brief: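 HepG2-AhR-luc (HG2L7.5c1) cells, 4000/well, treated 24 h at 37 C with compound; viability measured as CellTiter-Fluor fluorescence after 30 min in the same wells as the luciferase read.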

[8] = molecular target: Peroxisome proliferator-activated receptor gamma (Homo sapiens) (UniProt P37231); test: qHTS assay to identify small molecule agonists of the peroxisome proliferator-activated receptor gamma (PPARg) signaling pathway (AID 743094; active = well fitted activation curve with a large enough effect in the signal ratio in the repeat runs, not every such curve was filed as active; inconclusive = weak or mixed curves, or effect the other way; inactive = no such curve, though single readings can be large or run the other way; the % refers to the signal ratio)
Sequence of Peroxisome proliferator-activated receptor gamma (Homo sapiens) (P37231 whole entry, looked up): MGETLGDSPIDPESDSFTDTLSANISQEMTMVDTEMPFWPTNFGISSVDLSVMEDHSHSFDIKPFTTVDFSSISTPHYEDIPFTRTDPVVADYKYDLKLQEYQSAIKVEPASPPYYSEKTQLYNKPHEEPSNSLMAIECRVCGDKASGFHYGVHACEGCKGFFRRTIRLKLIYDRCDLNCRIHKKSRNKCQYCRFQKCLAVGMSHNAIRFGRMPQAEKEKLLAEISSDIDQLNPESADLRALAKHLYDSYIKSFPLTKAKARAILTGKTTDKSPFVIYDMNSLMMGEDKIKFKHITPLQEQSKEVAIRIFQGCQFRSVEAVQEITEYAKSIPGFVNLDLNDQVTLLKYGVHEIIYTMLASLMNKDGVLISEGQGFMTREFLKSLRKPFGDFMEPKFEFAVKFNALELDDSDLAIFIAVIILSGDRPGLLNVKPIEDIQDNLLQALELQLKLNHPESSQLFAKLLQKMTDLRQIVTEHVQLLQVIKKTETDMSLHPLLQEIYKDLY
Method in brief: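 Beta-lactamase FRET fluorescence was the read-out after a 1 h room-temperature substrate step, following 17 h compound treatment at 37C of HEK293H cells expressing a UAS-driven bla reporter responsive to PPARg.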

[9] = qHTS assay to identify small molecule phospholipidosis (PLD) inducers (AID 1259344; active = well fitted curve in the direction sought with a large enough effect; inconclusive = small, poorly fitted or top-dose-only effect, or another doubt; inactive = no such curve, though single readings can be large; an effect the other way counts as inactive or inconclusive)
Method in brief: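 Quantitative HTS in HepG2: compound plus LipidTOX Red dye for 24 h, paraformaldehyde fixation with Hoechst 33342, widefield high-content imaging; amiodarone as positive and DMSO as negative control.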

[10] = molecular target: Nuclear receptor subfamily 1 group I member 2 (Rattus norvegicus) (UniProt Q9R1A7); test: Rat pregnane X receptor (rPXR) activation by small molecules, qHTS assay (AID 1346983); settings: rPXR luciferase reporter cells, One-Glo luminescence, 24 h; max activation: active compounds read high; also: nearly all actives have a fitted effect of over 20% in size
Sequence of Nuclear receptor subfamily 1 group I member 2 (Rattus norvegicus) (Q9R1A7 whole entry, looked up): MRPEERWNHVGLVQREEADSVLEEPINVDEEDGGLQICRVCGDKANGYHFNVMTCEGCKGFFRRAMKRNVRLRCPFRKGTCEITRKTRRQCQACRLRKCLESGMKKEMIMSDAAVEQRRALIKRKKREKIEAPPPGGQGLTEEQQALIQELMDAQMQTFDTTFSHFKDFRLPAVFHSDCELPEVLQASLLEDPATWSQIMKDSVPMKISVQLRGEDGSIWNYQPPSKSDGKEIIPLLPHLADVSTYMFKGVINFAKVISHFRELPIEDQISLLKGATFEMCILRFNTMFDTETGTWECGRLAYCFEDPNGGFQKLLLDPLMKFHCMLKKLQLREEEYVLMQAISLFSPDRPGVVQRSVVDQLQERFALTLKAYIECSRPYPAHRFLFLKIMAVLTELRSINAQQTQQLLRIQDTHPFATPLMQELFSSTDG
Method in brief: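 Cell-based rPXR activation assay: rPXR cells, 2,000 per well, rested 5hr at 37 C, then exposed to compounds in DMSO for 24 hr at 37 C. Luciferase activity read by One-Glo luminescence after 30 min at room temperature.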

[11] = molecular target: Nuclear receptor subfamily 1 group I member 2 (Homo sapiens) (UniProt O75469); test: CYP3A4 induction through human pregnane X receptor (PXR) by small molecules, qHTS assay (AID 1346984); also: nearly all actives have a fitted effect of over 40% in size
Method in brief: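 Luminescence readout: luciferase signal after One-Glo (30 min, room temperature), following 3 h at 37C with 3uM final Luciferin-IPA P450 substrate. Cells were DPX-2 (HepG2, PXR/CYP3A4-luc co-transfected) dosed for 24 h.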

[12] = molecular target: Nuclear receptor subfamily 1 group I member 2 (Homo sapiens) (UniProt O75469); test: Human pregnane X receptor (PXR) activation by small molecules, qHTS assay (AID 1346985); also: nearly all actives have a fitted effect of over 40% in size
Method in brief: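 DPX-2 cells (HepG2 co-transfected with a PXR response element and a CYP3A4-promoter luciferase construct) were seeded at 2,000 per well, rested 5 hr at 37C, then exposed to DMSO-dissolved compounds for 24 hr. Activation was read as luciferase luminescence.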

[13] = qHTS assay to identify small molecule antagonists of the estrogen receptor alpha (ER-alpha) signaling pathway - cell viability counter screen (AID 743074; calls by dose curve;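 also: HEK293 cells carrying ER-alpha-UAS-bla reporter stimulated with 17beta-estradiol; nearly all actives have a fitted effect of over 45% in size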)
[14] = molecular target: Estrogen receptor (Homo sapiens) (UniProt P03372); test: qHTS assay to identify small molecule agonists of the estrogen receptor alpha (ER-alpha) signaling pathway using the BG1 cell line (AID 743079); settings: BG1Luc4E2 cells, ERE-luciferase agonist, 22 h; activation: at 70.3 µM (top of the series); also: nearly all actives have a fitted effect of over 20% in size; also: potency is read from the fitted curve at half-maximal effect
[15] = qHTS assay to identify small molecule antagonists of the estrogen receptor alpha (ER-alpha) signaling pathway using the BG1 cell line (AID 743080; calls by dose curve;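 also: BG1 cells stimulated with 17beta-estradiol alongside compound; nearly all actives have a fitted effect of over 25% in size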)
Method in brief: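 After 5 days in phenol-red-free 10% charcoal-stripped FBS medium, BG1-Luc-4E2 cells were seeded, left 24 h at 37 C, co-treated with compounds and 17beta-estradiol for 21.5 h, then assayed for viability and luciferase.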

[16] = molecular target: Estrogen receptor (Homo sapiens) (UniProt P03372); test: qHTS assay to identify small molecule antagonists of the estrogen receptor alpha (ER-alpha) signaling pathway (AID 743069; active = well fitted curve in the direction sought with a large enough effect in the signal ratio in the repeat runs, not every such curve was filed as active; inconclusive = weak or mixed curves, or effect the other way; inactive = no such curve, though single readings can be large or run the other way; the % refers to the signal ratio)
Method in brief: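 Reporter cells (ER-alpha-bla, HEK293 background) are conditioned overnight in stripped-serum medium (2% charcoal-stripped FBS). Compound and 17beta-estradiol exposure runs 18 hr at 37C, 5% CO2.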

[17] = molecular target: Aromatase (Homo sapiens) (UniProt P11511); test: qHTS assay to identify aromatase inhibitors (AID 743083); also: nearly all actives have a fitted effect of over 55% in size
Sequence of Aromatase (Homo sapiens) (P11511 whole entry, looked up): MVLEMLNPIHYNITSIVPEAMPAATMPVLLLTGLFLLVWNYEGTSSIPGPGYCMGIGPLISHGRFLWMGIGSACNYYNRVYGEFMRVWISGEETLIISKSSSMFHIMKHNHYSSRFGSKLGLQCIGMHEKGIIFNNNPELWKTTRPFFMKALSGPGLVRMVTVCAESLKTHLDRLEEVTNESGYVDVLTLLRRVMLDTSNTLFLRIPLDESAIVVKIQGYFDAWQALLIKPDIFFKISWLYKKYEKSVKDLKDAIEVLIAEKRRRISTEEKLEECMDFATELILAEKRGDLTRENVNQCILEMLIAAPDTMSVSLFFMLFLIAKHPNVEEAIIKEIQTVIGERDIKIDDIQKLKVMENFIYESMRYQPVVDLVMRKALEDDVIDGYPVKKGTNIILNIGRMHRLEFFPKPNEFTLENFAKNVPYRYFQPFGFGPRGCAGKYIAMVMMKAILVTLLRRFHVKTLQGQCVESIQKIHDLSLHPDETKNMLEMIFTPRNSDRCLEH

Compound | Potency [1] | Potency [2] | Potency [3] | Potency [4] | Potency [5] | Potency [6] | Potency [7] | Potency [8] | Potency [9] | max activation [10] [%] | Potency [11] | Potency [12] | Potency [13] | Potency [14] | Potency [15] | Potency [16] | Potency [17]
CC(C)(C)c1ccc(CN2CCN(C(c3ccccc3)c3ccc(Cl)cc3)CC2)cc1 (stereo not drawn) | 21.1 µM (active) | inactive | inactive | inactive | inactive | inactive | inactive | inactive | inactive | 10.7 | inactive | inactive | – | – | – | – | –
C=CC[C@@H]1/C=C(\C)C[C@H](C)C[C@H](OC)[C@H]2O[C@@](O)(C(=O)C(=O)N3CCCC[C@H]3C(=O)O[C@H](/C(C)=C/[C@@H]3CC[C@@H](O)[C@H](OC)C3)[C@H](C)[C@@H](O)CC1=O)[C@H](C)C[C@@H]2OC | inactive | inactive | inactive | – | inactive | inactive | inactive | – | inactive | -13.2 | inactive | inactive | inactive | inactive | inactive | – | –
CC(C)(C)C(=O)OCOC(=O)[C@@H]1N2C(=O)[C@@H](N=CN3CCCCCC3)[C@H]2SC1(C)C | – | – | inactive | – | – | inactive | inactive | inactive | inactive | -0.301 | inactive | inactive | inactive | inactive | inactive | inactive | inactive
CS(=O)(=O)OCC(O)C(O)COS(C)(=O)=O (stereo not drawn) | inactive | inactive | inactive | inactive | inactive | inactive | inactive | inactive | inactive | -4.2 | inactive | inactive | inactive | inactive | inactive | inactive | inactive
CCCCC(C)(O)C/C=C/[C@H]1[C@H](O)CC(=O)[C@@H]1CCCCCCC(=O)OC (stereo partly drawn) | inactive | inactive | – | inactive | inactive | inactive | inactive | inactive | inactive | -4.82 | inactive | inactive | inactive | – | – | – | inactive
CC(C)(C)NCC(O)c1ccc(O)c(CO)n1 (stereo not drawn) | inactive | inactive | – | inactive | – | – | inactive | – | inactive | -0.193 | inactive | inactive | inactive | – | – | – | –
O=C(OC1C[C@@H]2CC3C[C@H](C1)N2CC3=O)c1c[nH]c2ccccc12 (stereo partly drawn) | 29.8 µM (active) | – | inactive | – | inactive | – | – | inactive | inactive | 6.05 | inactive | inactive | inactive | inactive | – | inactive | inactive
CC(=O)Oc1cccc(C(=O)O)c1OC(C)=O | inactive | inactive | – | inactive | inactive | inactive | inactive | inactive | inactive | -1.97 | inactive | inactive | inactive | – | – | – | inactive
CCCCCCCCCCCCCCCCCC[N+](C)(C)CCC[Si](OC)(OC)OC | inactive | inactive | 23.9 µM [activator] (active) | inactive | inactive | inactive | inactive | inactive | inactive | 6.33 | inactive | inactive | inactive | 5.96 µM (active) | – | inactive | inactive
NC(N)=NCC1COc2ccccc2O1 (stereo not drawn) | inactive | inactive | inactive | – | inactive | – | inactive | inactive | inactive | -4.35 | inactive | inactive | inactive | inactive | inactive | inactive | inactive
CC(=O)Nc1c(I)c(C(=O)O)c(I)c(N(C)C(C)=O)c1I | inactive | inactive | – | inactive | inactive | inactive | inactive | inactive | inactive | -0.923 | inactive | inactive | inactive | – | – | – | inactive
O=C(OC[C@H]1O[C@](O)(COC(=O)c2cccnc2)[C@@H](OC(=O)c2cccnc2)[C@@H]1OC(=O)c1cccnc1)c1cccnc1 | inactive | inactive | inactive | inactive | inactive | inactive | – | inactive | inactive | 1.1 | inactive | inactive | inactive | inactive | – | inactive | inactive
C=CCOc1ccc(CC(=O)O)cc1Cl | inactive | inactive | 3.79 µM [inconclusive] (active) | inactive | inactive | – | inactive | – | inactive | -5.29 | inactive | inactive | inactive | 0.266 µM (active) | inactive | – | inactive
Oc1cc(O)cc(O)c1 | – | inactive | – | inactive | inactive | inactive | inactive | inactive | inactive | -1.47 | inactive | inactive | inactive | – | – | – | inactive
[O]=[Bi][O][Bi]=[O] | inactive | inactive | – | inactive | inactive | – | inactive | – | inactive | -2.85 | inactive | inactive | inactive | – | – | – | inactive
